The source of these data is PubChem BioAssay.

Active and inactive are the calls of the source.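 How the source made its calls: active means visually confirmed hit in the image check and inhibition above 20%; inconclusive means visually confirmed hit but inhibition not above 20%; inactive means no visual hit in the image check.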

The nature of one experiment: endothelial E-selectin expression blockers – imaging, HUVEC, immunofluorescence, MLSMR starter and 10KST1 sets, primary screen (AID 487).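 On inhibition: signal is fraction of cell area covered by stained E-selectin grains.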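 On nuclei count: 100% = median nuclei count of all wells on the same plate.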 To be noted: HUVEC TNFalpha-induced E-selectin immunofluorescence imaging, at 2 µM; inhibition: stronger effect = higher value; nuclei count: measured here: cell number, toxicity.
By inhibition is commonly meant the change of the read-out against control, counted positive when it falls. As to `N#CC1=C(N)OC2=C(C(=O)CCC2)C1CCc1ccccc1` (configuration not stated), the inhibition is -94.4% (inactive) and the nuclei count is 110%.
The like results for `CC(=N\O)/C(CN(C)C)=N/O` were, in that order, -11.6% (inactive) and 131%.
The like results for `CCOC(=O)C1/C(=N\O)CC(C)(O)C(C(=O)OCC)C1c1ccc(N(C)C)cc1` (configuration not stated) were, in that order, -131% (inactive) and 152%.
The like results for `CCOc1cc(C2Nc3ccccc3C(=O)N2c2ccccc2OC)ccc1O` (configuration not stated) were, in that order, -136% (inactive) and 124%.
Take `CCOC(=O)C1=C(N)c2ccccc2CC1C(C)C` (configuration not stated): the nuclei count was 124% and the inhibition is -86.6% (inactive).
As for `CCOc1ccc2nc(SCC(=O)Nc3ncccn3)[nH]c2c1`, the nuclei count stood at 138% and the inhibition is -10.6% (inactive).
For `O=C(CCN1C(=O)c2ccccc2C1=O)OCN1C(=O)c2ccccc2C1=O`, the nuclei count was 151% and the inhibition is -112% (inactive).
As to `CCOC(=O)Cc1nnc(Nc2cccc(O)c2)c2ccccc12`, the inhibition is -46.3% (inactive) and the nuclei count came out at 131%.
The like results for `Cc1cc(/C=N\O)c(C)n1-c1ccncc1` were, in that order, -50.3% (inactive) and 120%.
The like results for `Cc1ccc(NC(=O)CSC2=C(C#N)C(c3ccc4c(c3)OCO4)CC(=O)N2)cc1C` (configuration not stated) were, in that order, -11.7% (inactive) and 122%.
The like results for `CC1(C2(O)CC(c3ccccc3)ON2)CCCCC1` (configuration not stated) were, in that order, -10.4% (inactive) and 105%.
Regarding `COc1ccc(Cn2c(N)c(C#N)c3nc4ccccc4nc32)cc1OC`, the nuclei count was 123% and the inhibition is -66.5% (inactive).
With `Cc1nnc(SCC(=O)N2CCC(C(N)=O)CC2)s1`, the inhibition is -80.5% (inactive) and the nuclei count was 137%.
Consider `C=CCn1c(SCC(=O)c2ccccc2)nnc1-c1ccc2c(c1)OCO2`, for which the nuclei count stood at 117% and the inhibition was -60.6% (inactive).
With `CC(C)(C)c1ccc(O)c(N)c1`, the inhibition is -65.2% (inactive) and the nuclei count turned out to be 138%.
As to `CC(=O)Nc1ccc(-c2cc3ccccc3o2)cc1`, the inhibition is 11% (inactive) and the nuclei count amounted to 138%.
Take `COC(=O)c1ccccc1NC(=O)CSc1nnc(-c2ccncc2)o1`: the nuclei count amounted to 128% and the inhibition is -75.9% (inactive).
Regarding `Cc1c(C=NCCOCc2ccccc2)cnn1C`, the inhibition is -159% (inactive) and the nuclei count was determined as 116%.
In the case of `CCS(=O)(=O)CCn1c([N+](=O)[O-])cnc1C`, the inhibition was -68.3% (inactive) and the nuclei count was 110%.
As to `Cc1ccc(-n2c(N)c(C(N)=O)sc2=S)cc1`, the inhibition is -12.7% (inactive) and the nuclei count came to 146%.
The like results for `CCN(CC)CCOC(=O)C1(c2ccc(OC)c(OC)c2)CCCC1` were, in that order, -29.5% (inactive) and 96.9%.
The like results for `CCN(CC)C(=O)c1sc2nc(-c3cccs3)cc(-c3cccs3)c2c1N` were, in that order, -166% (inactive) and 121%.
The like results for `COc1ccc(/C(O)=C2/C(=O)C(=O)N(CCN(C)C)C2c2ccccn2)cc1OC` (configuration not stated) were, in that order, -108% (inactive) and 103%.
As for `CC1(C(=O)CSc2nc3ccccc3s2)CCC(=O)O1` (configuration not stated), the inhibition was -179% (inactive) and the nuclei count was 131%.
The like results for `O=C(O)CC1Sc2nc3ccccc3n2C1=O` (configuration not stated) were, in that order, -22.4% (inactive) and 116%.
The like results for `CC(=O)Nc1ccc(Oc2ccc3nc(C)[nH]c3c2)cc1` were, in that order, -129% (inactive) and 133%.
With `CC(C)c1nc(NCC2CCCO2)c(C#N)c2c1COC(C)(C)C2` (configuration not stated), the nuclei count is 132% and the inhibition is -236% (inactive).
The like results for `N#Cc1nc(COc2ccc(Br)cc2)oc1N1CCCC1` were, in that order, 132% and 14.5% (inactive).
The like results for `CCCC1Cc2c(sc3ncnc(N)c23)CO1` (configuration not stated) were, in that order, 139% and -49.3% (inactive).
In the case of `Cc1nc(Sc2cccn2C)c(C(F)(F)F)c(=O)[nH]1`, the nuclei count stood at 108% and the inhibition is -64.1% (inactive).
The like results for `COC(=O)c1cc(Br)c(=O)n(-c2nccs2)c1` were, in that order, 142% and -134% (inactive).
`Cc1ccc(SCc2[nH]nc3c2C(c2ccc(C)o2)C(C#N)=C(N)O3)cc1` (configuration not stated): the inhibition was -2.7% (inactive) and the nuclei count turned out to be 91.7%.
The like results for `COc1cccc(C2C(C(=O)c3cc4ccccc4o3)=C(O)C(=O)N2CCN(C)C)c1OC` (configuration not stated) were, in that order, -49.8% (inactive) and 124%.
As for `Cc1cc(C)n(CC2CC(=O)N(c3ccc(Cl)c(Cl)c3)C2=O)n1` (configuration not stated), the inhibition is -50.6% (inactive) and the nuclei count stood at 139%.
The like results for `CN1CCN(c2nc3c(c(=O)n(C)c(=O)n3C)n2Cc2cccc3ccccc23)CC1` were, in that order, -77.4% (inactive) and 102%.
The like results for `CC(C)C(=O)N1CCN(c2nc(-c3ccccc3)c3c(c2C#N)CCCC3)CC1` were, in that order, -17.1% (inactive) and 122%.
With `CCSc1nc(O)c(C2OC(=O)c3c2ccc(OC)c3OC)c(=O)n1-c1ccccc1` (configuration not stated), the nuclei count was found to be 146% and the inhibition was -157% (inactive).
The like results for `COc1cccc(NC(=O)CC2SC(=Nc3ccccc3)NC2=O)c1` (configuration not stated) were, in that order, 132% and -29.5% (inactive).
Turning to `Cc1nnc(NCc2n[nH]c(=O)c3ccccc23)c2ccccc12`, the inhibition is -23.8% (inactive) and the nuclei count amounted to 118%.

A further experiment is described as follows: Primary imaging screen for DUSP6 inhibitors that restore phospho-Erk in transfected HeLa cells, chemical complementation (AID 609). To be noted: HeLa MKP-3 transfected, phospho-Erk imaging KS statistic; measured here: cell density z-score; at 10 µM; cells stimulated with TPA for 15 min.
Consider `N#CC1=C(N)OC2=C(C(=O)CCC2)C1CCc1ccccc1` (configuration not stated), for which the z-score was found to be 1.04.
The compound `CC(=N\O)/C(CN(C)C)=N/O` displayed a z-score of 0.774.
With `CCOC(=O)C1/C(=N\O)CC(C)(O)C(C(=O)OCC)C1c1ccc(N(C)C)cc1` (configuration not stated), the z-score is -0.215.
For `CCOc1cc(C2Nc3ccccc3C(=O)N2c2ccccc2OC)ccc1O` (configuration not stated), the z-score is 0.614.
Compound `CCOC(=O)C1=C(N)c2ccccc2CC1C(C)C` (configuration not stated) came in with a z-score of 2.18.
The same measure, in the same setting: the figure for `CCOc1ccc2nc(SCC(=O)Nc3ncccn3)[nH]c2c1` is -1.13.
On to `O=C(CCN1C(=O)c2ccccc2C1=O)OCN1C(=O)c2ccccc2C1=O`, for which the z-score stood at 0.766.
The same measure, in the same setting: next, `CCOC(=O)Cc1nnc(Nc2cccc(O)c2)c2ccccc12`: -1.97; `Cc1cc(/C=N\O)c(C)n1-c1ccncc1`: -0.413.
Same read-out and setting: next, `Cc1ccc(NC(=O)CSC2=C(C#N)C(c3ccc4c(c3)OCO4)CC(=O)N2)cc1C` (configuration not stated): 0.402; `CC1(C2(O)CC(c3ccccc3)ON2)CCCCC1` (configuration not stated): -1.89.
Still for that read-out and setting: next, `COc1ccc(Cn2c(N)c(C#N)c3nc4ccccc4nc32)cc1OC`: 0.51; `Cc1nnc(SCC(=O)N2CCC(C(N)=O)CC2)s1`: -1.3.
Compound `C=CCn1c(SCC(=O)c2ccccc2)nnc1-c1ccc2c(c1)OCO2` yielded a z-score of 0.143.
On the same count and under the same terms, the figure for `CC(C)(C)c1ccc(O)c(N)c1` is 0.287; for `CC(=O)Nc1ccc(-c2cc3ccccc3o2)cc1` it is -0.412; for `COC(=O)c1ccccc1NC(=O)CSc1nnc(-c2ccncc2)o1` it is 0.433.
The same measure, in the same setting: the figure for `Cc1c(C=NCCOCc2ccccc2)cnn1C` is 0.444; for `CCS(=O)(=O)CCn1c([N+](=O)[O-])cnc1C` it is 0.704.
On the same count and under the same terms, next, `Cc1ccc(-n2c(N)c(C(N)=O)sc2=S)cc1`: -0.361; `CCN(CC)CCOC(=O)C1(c2ccc(OC)c(OC)c2)CCCC1`: -0.552; `CCN(CC)C(=O)c1sc2nc(-c3cccs3)cc(-c3cccs3)c2c1N`: 1.5.
`COc1ccc(/C(O)=C2/C(=O)C(=O)N(CCN(C)C)C2c2ccccn2)cc1OC` (configuration not stated) returned a z-score of -0.696.
Still for that read-out and setting: the figure for `CC1(C(=O)CSc2nc3ccccc3s2)CCC(=O)O1` (configuration not stated) is 0.414.
The same measure, in the same setting: next, `O=C(O)CC1Sc2nc3ccccc3n2C1=O` (configuration not stated): -0.312; `CC(=O)Nc1ccc(Oc2ccc3nc(C)[nH]c3c2)cc1`: -0.271; `CC(C)c1nc(NCC2CCCO2)c(C#N)c2c1COC(C)(C)C2` (configuration not stated): -0.206.
Take `N#Cc1nc(COc2ccc(Br)cc2)oc1N1CCCC1`: the z-score is -1.92.
The same measure, in the same setting: the figure for `CCCC1Cc2c(sc3ncnc(N)c23)CO1` (configuration not stated) is -0.574; for `Cc1nc(Sc2cccn2C)c(C(F)(F)F)c(=O)[nH]1` it is -1.97; for `COC(=O)c1cc(Br)c(=O)n(-c2nccs2)c1` it is -1.41.
On the same count and under the same terms, next, `Cc1ccc(SCc2[nH]nc3c2C(c2ccc(C)o2)C(C#N)=C(N)O3)cc1` (configuration not stated): -2.32; `COc1cccc(C2C(C(=O)c3cc4ccccc4o3)=C(O)C(=O)N2CCN(C)C)c1OC` (configuration not stated): 0.445; `Cc1cc(C)n(CC2CC(=O)N(c3ccc(Cl)c(Cl)c3)C2=O)n1` (configuration not stated): 0.432.
Take `CN1CCN(c2nc3c(c(=O)n(C)c(=O)n3C)n2Cc2cccc3ccccc23)CC1`: the z-score was -0.546.
The same measure, in the same setting: the figure for `CC(C)C(=O)N1CCN(c2nc(-c3ccccc3)c3c(c2C#N)CCCC3)CC1` is 0.333.
On the same count and under the same terms, the figure for `CCSc1nc(O)c(C2OC(=O)c3c2ccc(OC)c3OC)c(=O)n1-c1ccccc1` (configuration not stated) is 0.533.
As to `COc1cccc(NC(=O)CC2SC(=Nc3ccccc3)NC2=O)c1` (configuration not stated), the z-score is -0.312.
Same read-out and setting: next, `Cc1nnc(NCc2n[nH]c(=O)c3ccccc23)c2ccccc12`: -2.3.
